Assay results published in article PMC8384837, “Expanding the binding specificity for RNA recognition by a PUF domain”.
Substitutions are numbered along the chain they refer to.

Legend:
Experiment in all cases: yeast three-hybrid, YBZ-1, SC-Leu-His + 0.5 mM 3-AT, 4 days
Conditions in all cases: tags: N-Gal4 AD-HA kept; label: inside an RPR1-promoter hybrid RNA with tandem MS2 sites; ssRNA
PUM1 PUF domain R3-GWG = PUM1 PUF domain R3-GWG (Homo sapiens, UniProt Q14671 828-1176, C935G;R936W;Q939G)
Outline: (§1)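 Pumilio-1 PUF domain libraries, randomized at the three base-contacting residues of each repeat, were co-expressed with matching RNA elements from a centromeric plasmid in strain YBZ-1, which carries a LexA–MS2 coat fusion and a HIS3 reporter. Transformants grew for four days on SC-Leu (input) or on SC-Leu-His + 0.5 mM 3-AT (selection), and the repeat regions were PCR-amplified and Illumina-sequenced. The interaction score is the log change in variant frequency from input to selection. That logarithm is base 2, with a pseudocount of 1 where a variant was absent.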

PUM1 PUF domain R1-RCS = PUM1 PUF domain R1-RCS (Homo sapiens, UniProt Q14671 828-1176, S863R;R864C;Q867S)
PUM1 PUF domain R1-RCS, sequence (Q14671 828-1176 S863R/R864C/Q867S): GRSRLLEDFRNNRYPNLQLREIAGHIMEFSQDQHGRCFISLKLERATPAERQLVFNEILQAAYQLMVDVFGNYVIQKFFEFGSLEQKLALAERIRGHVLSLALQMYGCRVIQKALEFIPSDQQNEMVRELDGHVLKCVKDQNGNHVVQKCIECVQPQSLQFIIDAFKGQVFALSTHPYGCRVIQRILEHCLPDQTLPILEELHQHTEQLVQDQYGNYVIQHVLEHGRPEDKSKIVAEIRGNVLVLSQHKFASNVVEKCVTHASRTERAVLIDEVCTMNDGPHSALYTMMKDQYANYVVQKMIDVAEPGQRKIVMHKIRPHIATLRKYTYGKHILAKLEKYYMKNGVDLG
Outline: as §1

PUM1 PUF domain R5-QMG = PUM1 PUF domain R5-QMG (Homo sapiens, UniProt Q14671 828-1176, C1007Q;R1008M;Q1011G)
Outline: as §1

PUM1 PUF domain R5-RKS = PUM1 PUF domain R5-RKS (Homo sapiens, UniProt Q14671 828-1176, C1007R;R1008K;Q1011S)
Outline: as §1

PUM1 PUF domain R5-FRR = PUM1 PUF domain R5-FRR (Homo sapiens, UniProt Q14671 828-1176, C1007F;Q1011R)
PUM1 PUF domain R5-FRR, sequence (Q14671 828-1176 C1007F/Q1011R): as the sequence (Q14671 828-1176 S863R/R864C/Q867S) above, with R36S, C37R, S40Q, C180F, Q184R counted along it
Outline: as §1

PUM1 PUF domain R5-HLY = PUM1 PUF domain R5-HLY (Homo sapiens, UniProt Q14671 828-1176, C1007H;R1008L;Q1011Y)
Outline: as §1

PUM1 PUF domain R6-AFL = molecular target: T1, PUM1 PUF domain R6-AFL (Homo sapiens, UniProt Q14671 828-1176, N1043A;Y1044F;Q1047L)
T1 sequence: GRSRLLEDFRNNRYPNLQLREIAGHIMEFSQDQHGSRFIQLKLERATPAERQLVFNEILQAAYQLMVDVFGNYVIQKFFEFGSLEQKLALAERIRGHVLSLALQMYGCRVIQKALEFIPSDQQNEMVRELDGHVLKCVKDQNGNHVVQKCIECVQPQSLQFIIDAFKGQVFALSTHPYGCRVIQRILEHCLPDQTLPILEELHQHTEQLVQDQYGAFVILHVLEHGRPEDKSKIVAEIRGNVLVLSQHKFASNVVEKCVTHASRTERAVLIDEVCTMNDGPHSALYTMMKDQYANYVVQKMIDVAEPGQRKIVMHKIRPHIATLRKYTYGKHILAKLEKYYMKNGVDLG
Outline: as §1

PUM1 PUF domain R6-NRI = molecular target: T2, PUM1 PUF domain R6-NRI (Homo sapiens, UniProt Q14671 828-1176, Y1044R;Q1047I)
T2 sequence: T1 sequence with A216N, F217R, L220I
Outline: as §1

PUM1 PUF domain R7-GGK = PUM1 PUF domain R7-GGK (Homo sapiens, UniProt Q14671 828-1176, S1079G;N1080G;E1083K)
Outline: as §1

PUM1 PUF domain R4-TPG = PUM1 PUF domain R4-TPG (Homo sapiens, UniProt Q14671 828-1176, N971T;H972P;Q975G)
PUM1 PUF domain R4-TPG, sequence (Q14671 828-1176 N971T/H972P/Q975G): as the sequence (Q14671 828-1176 S863R/R864C/Q867S) above, with R36S, C37R, S40Q, N144T, H145P, Q148G counted along it
Outline: as §1

PUM1 PUF domain R4-SPW = PUM1 PUF domain R4-SPW (Homo sapiens, UniProt Q14671 828-1176, N971S;H972P;Q975W)
PUM1 PUF domain R4-SPW, sequence (Q14671 828-1176 N971S/H972P/Q975W): as the sequence (Q14671 828-1176 S863R/R864C/Q867S) above, with R36S, C37R, S40Q, N144S, H145P, Q148W counted along it
Outline: as §1

PUM1 PUF domain R4-AHP = PUM1 PUF domain R4-AHP (Homo sapiens, UniProt Q14671 828-1176, N971A;Q975P)
Outline: as §1

PUM1 PUF domain R8-VWP = PUM1 PUF domain R8-VWP (Homo sapiens, UniProt Q14671 828-1176, N1122V;Y1123W;Q1126P)
Outline: as §1

PUM1 PUF domain R3-PWW = PUM1 PUF domain R3-PWW (Homo sapiens, UniProt Q14671 828-1176, C935P;R936W;Q939W)
Outline: as §1

PUM1 PUF domain R4-QPS = PUM1 PUF domain R4-QPS (Homo sapiens, UniProt Q14671 828-1176, N971Q;H972P;Q975S)
Outline: as §1

PUM1 PUF domain R3-SRP = PUM1 PUF domain R3-SRP (Homo sapiens, UniProt Q14671 828-1176, C935S;Q939P)
Outline: as §1

PUM1 PUF domain R3-RAV = PUM1 PUF domain R3-RAV (Homo sapiens, UniProt Q14671 828-1176, C935R;R936A;Q939V)
Outline: as §1

PUM1 PUF domain R3-RQR = PUM1 PUF domain R3-RQR (Homo sapiens, UniProt Q14671 828-1176, C935R;R936Q;Q939R)
Outline: as §1

PUM1 PUF domain R1-GIR = PUM1 PUF domain R1-GIR (Homo sapiens, UniProt Q14671 828-1176, S863G;R864I;Q867R)
Outline: as §1

PUM1 PUF domain R1-KIM = PUM1 PUF domain R1-KIM (Homo sapiens, UniProt Q14671 828-1176, S863K;R864I;Q867M)
Outline: as §1

PUM1 PUF domain R3-GWG, sequence (Q14671 828-1176 C935G/R936W/Q939G): as the sequence (Q14671 828-1176 S863R/R864C/Q867S) above, with R36S, C37R, S40Q, C108G, R109W, Q112G counted along it

## GGCUAGAACUAGUGGAUCCCCCGGCGCCCGGCGGCUCGAGCCCGGGUAAGUGUAAGUAGUCUGCAUGCCGCCGGGCGCCAUGCCUGCAGGUCGACUCUAGAAAACAUG
PUM1 PUF domain R3-GWG
  binding signal: 3.17 log2 enrichment (interaction score)

## GGCUAGAACUAGUGGAUCCCCCGGCGCCCGGCGGCUCGAGCCCGGGUAAGUGUAAAUGGUCUGCAUGCCGCCGGGCGCCAUGCCUGCAGGUCGACUCUAGAAAACAUG
PUM1 PUF domain R1-RCS
  binding signal: 1.75 log2 enrichment (interaction score)

## GGCUAGAACUAGUGGAUCCCCCGGCGCCCGGCGGCUCGAGCCCGGGUAAGUGUGAAUAGUCUGCAUGCCGCCGGGCGCCAUGCCUGCAGGUCGACUCUAGAAAACAUG
PUM1 PUF domain R5-QMG
  binding signal: 2.26 log2 enrichment (interaction score)

## GGCUAGAACUAGUGGAUCCCCCGGCGCCCGGCGGCUCGAGCCCGGGUAAGUGUCAAUAGUCUGCAUGCCGCCGGGCGCCAUGCCUGCAGGUCGACUCUAGAAAACAUG
PUM1 PUF domain R5-RKS
  binding signal: 3.2 log2 enrichment (interaction score)
PUM1 PUF domain R5-FRR
  binding signal: 4.1 log2 enrichment (interaction score)
PUM1 PUF domain R5-HLY
  binding signal: 3.47 log2 enrichment (interaction score)

## GGCUAGAACUAGUGGAUCCCCCGGCGCCCGGCGGCUCGAGCCCGGGUAAGUGAAAAUAGUCUGCAUGCCGCCGGGCGCCAUGCCUGCAGGUCGACUCUAGAAAACAUG
PUM1 PUF domain R6-AFL
  binding signal: 4.25 log2 enrichment (interaction score)
PUM1 PUF domain R6-NRI
  binding signal: 2.1 log2 enrichment (interaction score)

## GGCUAGAACUAGUGGAUCCCCCGGCGCCCGGCGGCUCGAGCCCGGGUAAGUUUAAAUAGUCUGCAUGCCGCCGGGCGCCAUGCCUGCAGGUCGACUCUAGAAAACAUG
PUM1 PUF domain R7-GGK
  binding signal: 3.4 log2 enrichment (interaction score)

## GGCUAGAACUAGUGGAUCCCCCGGCGCCCGGCGGCUCGAGCCCGGGUAAGUGUACAUAGUCUGCAUGCCGCCGGGCGCCAUGCCUGCAGGUCGACUCUAGAAAACAUG
PUM1 PUF domain R4-TPG
  binding signal: 3.87 log2 enrichment (interaction score)
PUM1 PUF domain R4-SPW
  binding signal: 0.34 log2 enrichment (interaction score)
PUM1 PUF domain R4-AHP
  binding signal: 4.93 log2 enrichment (interaction score)

## GGCUAGAACUAGUGGAUCCCCCGGCGCCCGGCGGCUCGAGCCCGGGUAAGUGUAAAUAGUCUGCAUGCCGCCGGGCGCCAUGCCUGCAGGUCGACUCUAGAAAACAUG
PUM1 PUF domain R8-VWP
  binding signal: 1.71 log2 enrichment (interaction score)
PUM1 PUF domain R4-TPG
  binding signal: 3.31 log2 enrichment (interaction score)
PUM1 PUF domain R3-PWW
  binding signal: 2.43 log2 enrichment (interaction score)
PUM1 PUF domain R5-RKS
  binding signal: 0.56 log2 enrichment (interaction score)
PUM1 PUF domain R5-FRR
  binding signal: 1.31 log2 enrichment (interaction score)
PUM1 PUF domain R4-SPW
  binding signal: 3.13 log2 enrichment (interaction score)
PUM1 PUF domain R4-QPS
  binding signal: 1.44 log2 enrichment (interaction score)
PUM1 PUF domain R3-GWG
  binding signal: 4.07 log2 enrichment (interaction score)
PUM1 PUF domain R6-NRI
  binding signal: 4.34 log2 enrichment (interaction score)
PUM1 PUF domain R3-SRP
  binding signal: 5.42 log2 enrichment (interaction score)

## GGCUAGAACUAGUGGAUCCCCCGGCGCCCGGCGGCUCGAGCCCGGGUAAGUGUAAUUAGUCUGCAUGCCGCCGGGCGCCAUGCCUGCAGGUCGACUCUAGAAAACAUG
PUM1 PUF domain R3-RAV
  binding signal: 3.5 log2 enrichment (interaction score)
PUM1 PUF domain R3-GWG
  binding signal: 1.55 log2 enrichment (interaction score)
PUM1 PUF domain R3-RQR
  binding signal: 3.88 log2 enrichment (interaction score)
PUM1 PUF domain R3-SRP
  binding signal: 1.56 log2 enrichment (interaction score)

## GGCUAGAACUAGUGGAUCCCCCGGCGCCCGGCGGCUCGAGCCCGGGUAAGUGUAAAUUGUCUGCAUGCCGCCGGGCGCCAUGCCUGCAGGUCGACUCUAGAAAACAUG
PUM1 PUF domain R1-GIR
  binding signal: 3.23 log2 enrichment (interaction score)
PUM1 PUF domain R1-RCS
  binding signal: 3.23 log2 enrichment (interaction score)
PUM1 PUF domain R1-KIM
  binding signal: 3.49 log2 enrichment (interaction score)

## GGCUAGAACUAGUGGAUCCCCCGGCGCCCGGCGGCUCGAGCCCGGGUAAGUGUUAAUAGUCUGCAUGCCGCCGGGCGCCAUGCCUGCAGGUCGACUCUAGAAAACAUG
PUM1 PUF domain R5-FRR
  binding signal: 3.38 log2 enrichment (interaction score)

## GGCUAGAACUAGUGGAUCCCCCGGCGCCCGGCGGCUCGAGCCCGGGUAAGCGUAAAUAGUCUGCAUGCCGCCGGGCGCCAUGCCUGCAGGUCGACUCUAGAAAACAUG
PUM1 PUF domain R8-VWP
  binding signal: 3.01 log2 enrichment (interaction score)

## GGCUAGAACUAGUGGAUCCCCCGGCGCCCGGCGGCUCGAGCCCGGGUAAGUGUAUAUAGUCUGCAUGCCGCCGGGCGCCAUGCCUGCAGGUCGACUCUAGAAAACAUG
PUM1 PUF domain R4-TPG
  binding signal: 4.15 log2 enrichment (interaction score)
PUM1 PUF domain R4-SPW
  binding signal: 2.59 log2 enrichment (interaction score)
PUM1 PUF domain R4-QPS
  binding signal: 3.86 log2 enrichment (interaction score)

## GGCUAGAACUAGUGGAUCCCCCGGCGCCCGGCGGCUCGAGCCCGGGUAAGUGUAAAUCGUCUGCAUGCCGCCGGGCGCCAUGCCUGCAGGUCGACUCUAGAAAACAUG
PUM1 PUF domain R1-GIR
  binding signal: 4.44 log2 enrichment (interaction score)
PUM1 PUF domain R1-RCS
  binding signal: 3.49 log2 enrichment (interaction score)
